{"source": "PubChem BioAssay", "key": {"[1]": {"molecular_target": "Nuclear receptor coactivator 3 (Homo sapiens) (UniProt Q9Y6Q9)", "sequence (Q9Y6Q9 whole entry, looked up, the tested form may be a part)": "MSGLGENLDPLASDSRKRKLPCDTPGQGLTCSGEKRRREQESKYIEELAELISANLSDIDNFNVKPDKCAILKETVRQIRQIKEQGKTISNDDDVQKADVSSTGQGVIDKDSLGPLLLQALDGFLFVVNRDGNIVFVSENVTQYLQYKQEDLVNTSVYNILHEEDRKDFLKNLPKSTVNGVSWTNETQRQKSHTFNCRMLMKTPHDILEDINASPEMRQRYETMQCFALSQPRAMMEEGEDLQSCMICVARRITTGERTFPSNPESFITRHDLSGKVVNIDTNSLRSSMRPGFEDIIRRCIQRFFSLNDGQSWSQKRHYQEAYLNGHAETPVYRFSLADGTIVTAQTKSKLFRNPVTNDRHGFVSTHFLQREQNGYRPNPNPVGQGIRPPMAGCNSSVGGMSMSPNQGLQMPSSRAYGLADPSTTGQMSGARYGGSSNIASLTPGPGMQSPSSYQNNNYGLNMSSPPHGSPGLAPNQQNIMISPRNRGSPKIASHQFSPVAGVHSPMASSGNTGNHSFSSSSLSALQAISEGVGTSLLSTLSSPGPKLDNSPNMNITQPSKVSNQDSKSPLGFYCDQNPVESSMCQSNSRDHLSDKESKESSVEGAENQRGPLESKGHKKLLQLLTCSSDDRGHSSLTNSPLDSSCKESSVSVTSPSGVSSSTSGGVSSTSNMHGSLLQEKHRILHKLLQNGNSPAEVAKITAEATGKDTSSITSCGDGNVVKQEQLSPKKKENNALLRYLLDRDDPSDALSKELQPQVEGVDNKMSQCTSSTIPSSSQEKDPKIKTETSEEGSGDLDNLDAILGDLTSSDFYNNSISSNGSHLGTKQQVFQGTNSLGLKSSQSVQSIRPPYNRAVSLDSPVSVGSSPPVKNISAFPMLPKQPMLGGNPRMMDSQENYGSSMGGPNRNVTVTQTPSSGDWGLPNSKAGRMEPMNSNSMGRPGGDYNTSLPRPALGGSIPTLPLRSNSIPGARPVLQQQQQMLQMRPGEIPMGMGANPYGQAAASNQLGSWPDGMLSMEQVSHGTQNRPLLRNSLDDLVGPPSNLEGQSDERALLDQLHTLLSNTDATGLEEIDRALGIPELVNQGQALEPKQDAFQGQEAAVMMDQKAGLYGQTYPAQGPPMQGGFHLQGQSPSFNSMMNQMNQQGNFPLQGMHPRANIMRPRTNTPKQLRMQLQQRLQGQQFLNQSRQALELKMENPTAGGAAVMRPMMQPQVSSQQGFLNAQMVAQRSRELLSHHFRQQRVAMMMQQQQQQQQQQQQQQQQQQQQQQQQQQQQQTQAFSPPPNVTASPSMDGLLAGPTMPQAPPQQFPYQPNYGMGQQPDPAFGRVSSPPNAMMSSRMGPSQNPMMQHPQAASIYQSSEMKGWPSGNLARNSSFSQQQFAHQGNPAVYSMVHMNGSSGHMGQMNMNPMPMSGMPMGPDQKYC", "assay": "NCOA3 GAL4-fusion reporter inhibition – cell-based, luminescence, quadruplicate, confirmation (AID 588792;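 active = mean inhibition over 43.08%, the solvent-only control mean plus 3 SD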;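 note: 0% = DMSO treated cells and 100% = gossypol at 36 µM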)", "details": "HEK293 GAL4-SRC3 luciferase reporter, at 3.6 µM, stronger effect = higher value"}, "[2]": {"tested_on": "transactivating tegument protein VP16 (Human herpesvirus 1), Gal4-VP16 luciferase reporter", "assay": "repression of VP16-driven luciferase reporter – cell-based, luminescence, high throughput, counter-screen for SRC3 inhibitor project (AID 588794; in the data active = inhibition above about 30%)", "details": "mammalian cells, at 3.6 µM, stronger effect = higher value"}, "[3]": {"tested_on": "transactivating tegument protein VP16 (Human herpesvirus 1)", "assay": "compounds suppressing VP16-driven luciferase signal – cell-based, luminescence, single concentration, counter-screen for SRC2 inhibitor project (AID 652007; in the data active = inhibition above about 36%)", "details": "cell-based VP16 transactivation luciferase reporter, at 8.9 µM, stronger effect = higher value"}, "[4]": {"molecular_target": "Nuclear receptor coactivator 2 (Homo sapiens) (UniProt Q15596)", "sequence (Q15596 whole entry, looked up, the tested form may be a part)": "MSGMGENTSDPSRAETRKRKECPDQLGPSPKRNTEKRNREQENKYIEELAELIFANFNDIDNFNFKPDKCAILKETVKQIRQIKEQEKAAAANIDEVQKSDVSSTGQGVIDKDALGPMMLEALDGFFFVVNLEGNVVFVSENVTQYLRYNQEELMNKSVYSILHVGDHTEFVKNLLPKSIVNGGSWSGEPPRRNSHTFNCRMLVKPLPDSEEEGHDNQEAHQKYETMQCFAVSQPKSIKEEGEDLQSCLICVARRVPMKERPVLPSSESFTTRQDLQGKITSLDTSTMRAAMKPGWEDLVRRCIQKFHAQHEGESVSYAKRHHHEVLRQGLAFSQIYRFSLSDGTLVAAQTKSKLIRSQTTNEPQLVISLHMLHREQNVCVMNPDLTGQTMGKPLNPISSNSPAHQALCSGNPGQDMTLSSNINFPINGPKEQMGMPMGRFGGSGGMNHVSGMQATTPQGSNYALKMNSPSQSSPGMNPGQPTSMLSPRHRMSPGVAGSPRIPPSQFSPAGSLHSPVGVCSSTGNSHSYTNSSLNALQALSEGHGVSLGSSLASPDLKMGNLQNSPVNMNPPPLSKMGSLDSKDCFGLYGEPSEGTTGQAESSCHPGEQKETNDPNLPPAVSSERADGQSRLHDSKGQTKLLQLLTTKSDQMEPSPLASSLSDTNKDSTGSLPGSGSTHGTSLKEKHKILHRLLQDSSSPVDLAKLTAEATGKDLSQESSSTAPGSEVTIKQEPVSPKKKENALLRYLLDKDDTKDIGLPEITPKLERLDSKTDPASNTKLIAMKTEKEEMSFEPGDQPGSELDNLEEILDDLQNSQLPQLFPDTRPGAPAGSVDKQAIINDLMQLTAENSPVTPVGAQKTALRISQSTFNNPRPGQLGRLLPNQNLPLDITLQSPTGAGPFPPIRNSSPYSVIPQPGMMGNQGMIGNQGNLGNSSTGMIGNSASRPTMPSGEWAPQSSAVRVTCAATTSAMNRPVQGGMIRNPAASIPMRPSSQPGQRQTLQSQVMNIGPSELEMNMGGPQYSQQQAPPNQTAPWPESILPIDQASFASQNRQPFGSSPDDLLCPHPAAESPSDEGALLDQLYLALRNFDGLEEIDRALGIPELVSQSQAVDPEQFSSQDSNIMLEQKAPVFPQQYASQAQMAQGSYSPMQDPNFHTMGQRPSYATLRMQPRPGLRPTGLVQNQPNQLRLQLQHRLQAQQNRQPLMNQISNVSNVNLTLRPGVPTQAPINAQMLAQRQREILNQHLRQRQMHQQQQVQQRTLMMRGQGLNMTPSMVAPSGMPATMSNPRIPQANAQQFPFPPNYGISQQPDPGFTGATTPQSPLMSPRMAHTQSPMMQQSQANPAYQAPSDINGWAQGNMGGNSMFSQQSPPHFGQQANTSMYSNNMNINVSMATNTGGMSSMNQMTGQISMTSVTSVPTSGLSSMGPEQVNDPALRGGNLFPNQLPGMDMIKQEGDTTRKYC", "assay": "inhibition of GAL4-SRC2 driven luciferase expression – cell-based, luminescence, HEK293, triplicate, confirmation (AID 652008;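 active = mean inhibition above 46.5%, the solvent-only control mean plus 3 SD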;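 note: 0% = DMSO-treated cells and 100% = Gossypol at 36 µM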)", "details": "HEK293 GAL4-SRC2 luciferase reporter, at 8.9 µM, stronger effect = higher value"}, "[5]": {"assay": "StAR promoter reporter inhibitors, counter-screen for LRH-1 inverse agonist project, cell-based, luminescence, high throughput (AID 651611; in the data active = inhibition above about 28%)", "details": "StAR promoter luciferase reporter counterscreen, at 3.6 µM, stronger effect = higher value"}, "[6]": {"molecular_target": "Nuclear receptor subfamily 5 group A member 2 (Homo sapiens) (UniProt O00482)", "sequence (O00482 whole entry, looked up)": "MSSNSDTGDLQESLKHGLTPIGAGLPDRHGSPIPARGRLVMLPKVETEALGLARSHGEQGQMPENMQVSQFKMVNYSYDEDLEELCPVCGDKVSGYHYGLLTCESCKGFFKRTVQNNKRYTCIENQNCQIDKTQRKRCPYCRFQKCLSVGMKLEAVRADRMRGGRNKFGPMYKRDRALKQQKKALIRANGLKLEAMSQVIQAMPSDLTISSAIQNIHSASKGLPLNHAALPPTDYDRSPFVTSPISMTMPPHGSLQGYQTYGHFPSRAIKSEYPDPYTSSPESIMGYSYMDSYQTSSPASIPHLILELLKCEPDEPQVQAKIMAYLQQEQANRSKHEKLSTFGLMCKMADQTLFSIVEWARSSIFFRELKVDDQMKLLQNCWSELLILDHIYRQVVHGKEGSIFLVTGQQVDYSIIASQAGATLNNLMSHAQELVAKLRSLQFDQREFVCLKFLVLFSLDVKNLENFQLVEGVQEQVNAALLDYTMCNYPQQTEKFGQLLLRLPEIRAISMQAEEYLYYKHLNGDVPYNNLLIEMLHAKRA", "assay": "NR5A2 activity suppression in reporter cells – cell-based, luminescence, confirmation (AID 651613; in the data active = inhibition above about 42%;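 note: HEK293T cells co-transfected with LRH-1 and StAR promoter luciferase reporter; 0% = vehicle wells and 100% = parental cells lacking receptor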)", "details": "cell-based LRH-1 luciferase reporter, inverse agonism; at 3.6 µM; stronger effect = higher value"}, "[7]": {"molecular_target": "Steroidogenic factor 1 (Homo sapiens) (UniProt Q13285)", "sequence (Q13285 whole entry, looked up)": "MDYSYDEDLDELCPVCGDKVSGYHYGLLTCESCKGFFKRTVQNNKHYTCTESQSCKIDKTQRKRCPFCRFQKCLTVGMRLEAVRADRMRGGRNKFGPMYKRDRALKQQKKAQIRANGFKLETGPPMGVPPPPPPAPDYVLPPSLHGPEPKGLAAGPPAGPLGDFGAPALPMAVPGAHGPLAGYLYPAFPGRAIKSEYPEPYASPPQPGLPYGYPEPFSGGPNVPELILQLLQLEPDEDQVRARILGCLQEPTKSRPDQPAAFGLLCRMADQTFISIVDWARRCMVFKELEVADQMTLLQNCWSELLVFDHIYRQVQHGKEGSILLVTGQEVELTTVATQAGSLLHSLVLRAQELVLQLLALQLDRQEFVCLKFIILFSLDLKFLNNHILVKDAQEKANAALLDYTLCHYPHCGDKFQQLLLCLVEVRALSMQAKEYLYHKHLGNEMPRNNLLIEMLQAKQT", "assay": "inverse agonism at SF1 nuclear receptor – cell-based, luminescence, high throughput, counter-screen for LRH-1 inverse agonist project (AID 651614; in the data active = inhibition above about 44%;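 note: cells cotransfected with StAR promoter reporter and SF1 expression vector; 0% = vehicle on cells with receptor and 100% = vehicle on cells lacking receptor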)", "details": "cell-based SF1 luciferase reporter, at 3.6 µM, stronger effect = higher value"}, "[8]": {"assay": "compounds suppressing VP16-driven luciferase signal – cell-based, luminescence, high throughput, counter-screen for LRH-1 inverse agonist project (AID 651615)", "details": "Gal4-VP16 luciferase reporter cells, at 3.6 µM, stronger effect = higher value"}, "[9]": {"molecular_target": "Receptor-interacting serine/threonine-protein kinase 2 (Homo sapiens) (UniProt O43353)", "sequence (O43353 whole entry, looked up)": "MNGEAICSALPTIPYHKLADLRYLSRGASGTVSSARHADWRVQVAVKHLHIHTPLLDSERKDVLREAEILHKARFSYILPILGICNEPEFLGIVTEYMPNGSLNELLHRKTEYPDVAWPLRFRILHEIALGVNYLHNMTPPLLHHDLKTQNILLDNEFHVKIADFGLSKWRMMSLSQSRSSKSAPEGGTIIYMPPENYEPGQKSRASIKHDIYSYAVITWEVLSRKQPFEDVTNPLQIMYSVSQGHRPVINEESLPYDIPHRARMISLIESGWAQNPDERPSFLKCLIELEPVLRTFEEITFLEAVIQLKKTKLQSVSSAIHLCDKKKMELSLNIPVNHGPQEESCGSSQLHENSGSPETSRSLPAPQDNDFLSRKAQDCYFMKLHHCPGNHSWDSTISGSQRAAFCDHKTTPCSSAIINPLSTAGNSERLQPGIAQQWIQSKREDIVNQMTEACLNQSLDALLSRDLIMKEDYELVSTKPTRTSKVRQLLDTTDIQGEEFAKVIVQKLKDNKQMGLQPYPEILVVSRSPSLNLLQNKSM", "assay": "inhibitors of RIPK2 association with NOD2 – fluorescence, CHO cells, BLA complementation, triplicate, confirmation (AID 624370;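 active = mean inhibition across replicates above a set limit taken from the earlier primary screen, cut at about 21% in these data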;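 note: 0% = DMSO-only wells and the high end = clavulanate BLA-blocked wells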)", "details": "CCF4 FRET, at 4.98 µM, stronger effect = higher value"}, "[10]": {"assay": "BLA reporter readout interference – cell-based, CHO-K1 CMV-bla, CCF4 FRET, fluorescence, artefact control for NOD2-RIPK2 interaction inhibitor project, confirmation (AID 624371;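 active = mean inhibition above the low-control mean inhibition plus three low-control SD, cut at about 11% in these data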;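 note: 0% = DMSO only wells and 100% = clavulanate high control wells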)", "details": "CCF4 FRET ratio, counterscreen, at 4.98 µM, stronger effect = higher value"}, "[11]": {"molecular_target": "Photoreceptor-specific nuclear receptor (Homo sapiens) (UniProt Q9Y5X4)", "sequence (Q9Y5X4 whole entry, looked up)": "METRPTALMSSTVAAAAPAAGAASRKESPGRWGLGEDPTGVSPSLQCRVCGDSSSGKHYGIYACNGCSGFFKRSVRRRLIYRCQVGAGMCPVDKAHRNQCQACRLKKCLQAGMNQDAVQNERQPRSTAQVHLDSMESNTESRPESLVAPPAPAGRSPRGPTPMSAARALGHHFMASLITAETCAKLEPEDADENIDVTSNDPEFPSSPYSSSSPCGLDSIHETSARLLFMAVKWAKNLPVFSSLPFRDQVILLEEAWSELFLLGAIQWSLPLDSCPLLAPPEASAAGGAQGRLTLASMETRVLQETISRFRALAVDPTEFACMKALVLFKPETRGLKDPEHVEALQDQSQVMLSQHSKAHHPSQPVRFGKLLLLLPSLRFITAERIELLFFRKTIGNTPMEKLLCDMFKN", "assay": "retest of NR2E3-NCOR disrupting agonists – cell-based, luminescence, CHO-S two-hybrid, confirmation (AID 624378;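 active = average inhibition above a cutoff equal to the mean inhibition of all tested compounds plus one SD, cut at about 70% in these data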;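 note: 0% = DMSO in NR2E3 cells and 100% = DMSO in cells lacking NR2E3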)", "details": "CHO-S mammalian two-hybrid NR2E3-NCOR, luciferase luminescence; at 3.98 µM; stronger effect = higher value"}, "[12]": {"assay": "nonselective effects on VP16 transactivation – cell-based, luminescence, CHO-S, high throughput, counter-screen for NR2E3 agonist project, confirmation (AID 624379;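 active = mean inhibition above a cutoff equal to the average over all tested compounds plus one standard deviation, cut at about 70% in these data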;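 note: 0% = DMSO with VP16-transfected cells and 100% = DMSO with cells lacking VP16; higher means less reporter light so more repression of VP16 activity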)", "details": "CHO-S GAL4-VP16 luciferase reporter, at 3.98 µM, stronger effect = higher value"}, "[13]": {"molecular_target": "Nuclear receptor coactivator 1 (Homo sapiens) (UniProt Q15788)", "assay": "NCOA1 GAL4-fusion reporter inhibition – cell-based, luminescence, quadruplicate, confirmation (AID 588820;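 active = mean inhibition above 46.68%, the untreated control wells mean plus 3 SD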;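 note: 0% = DMSO wells and 100% = gossypol 36 µM treated wells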)", "details": "HEK293 GAL4-SRC1 luciferase reporter, at 3.6 µM, stronger effect = higher value"}, "[14]": {"assay": "repression of VP16-driven luciferase reporter – cell-based, luminescence, high throughput, counter-screen for SRC1 inhibitor project (AID 588824; in the data active = inhibition above about 25%)", "details": "cell-based VP16 transactivation luciferase luminescence; at 3.6 µM; stronger effect = higher value"}}, "note": "A number with no mark means an inactive call. Some of the results follow. The source made the active and inactive calls. Cut-off read from the data, not from the text of the source, unless noted: active = inhibition above about 33%; inactive = the rest."}
{"molecule": "COc1ccc(CN2Cc3cnnn3-c3ccccc3C2C#N)cc1", "note": "(configuration not stated)", "values": [{"measurement": "inhibition", "setting": "[1]", "value": "62.8% (active)"}, {"measurement": "inhibition", "setting": "[2]", "value": "56.2% (active)"}, {"measurement": "inhibition", "setting": "[3]", "value": "51.6% (active)"}, {"measurement": "inhibition", "setting": "[4]", "value": "49.8% (active)"}]}
{"molecule": "CC(C)(O)/C=C/C(=O)C(C)(O)C1C(O)CC2(C)C3CC=C4C(C=C(O)C(=O)C4(C)C)C3(C)C(=O)CC12C", "note": "(configuration not stated)", "values": [{"measurement": "inhibition", "setting": "[1]", "value": "70.1% (active)"}, {"measurement": "inhibition", "setting": "[2]", "value": "74% (active)"}, {"measurement": "inhibition", "setting": "[5]", "value": "66% (active)"}, {"measurement": "inhibition", "setting": "[6]", "value": "79.3% (active)"}, {"measurement": "inhibition", "setting": "[7]", "value": "78.9% (active)"}, {"measurement": "inhibition", "setting": "[8]", "value": "86.1% (active)"}, {"measurement": "inhibition", "setting": "[3]", "value": "62.2% (active)"}, {"measurement": "inhibition", "setting": "[4]", "value": "96.5% (active)"}]}
{"molecule": "CC(=O)OC1C2(CC3N4C(=O)C5(CO)SSC4(CC31O)C(=O)N5C)OC(C)C(C)(C)C2=O", "note": "(configuration not stated)", "values": [{"measurement": "inhibition", "setting": "[1]", "value": "95.9% (active)"}, {"measurement": "inhibition", "setting": "[2]", "value": "94.1% (active)"}, {"measurement": "inhibition", "setting": "[9]", "value": "41.9% (active)"}, {"measurement": "inhibition", "setting": "[10]", "value": 0.4, "unit": "%"}, {"measurement": "inhibition", "setting": "[11]", "value": "98.8% (active)"}, {"measurement": "inhibition", "setting": "[12]", "value": "99.1% (active)"}, {"measurement": "inhibition", "setting": "[5]", "value": "96.3% (active)"}, {"measurement": "inhibition", "setting": "[6]", "value": "110% (active)"}, {"measurement": "inhibition", "setting": "[7]", "value": "98.4% (active)"}, {"measurement": "inhibition", "setting": "[8]", "value": "97.4% (active)"}]}
{"molecule": "COc1ccc(-n2nnnc2C(CCSC)N2CCC(n3c(=O)[nH]c4ccccc43)CC2)cc1", "note": "(configuration not stated)", "values": [{"measurement": "inhibition", "setting": "[13]", "value": -13.8, "unit": "%"}, {"measurement": "inhibition", "setting": "[14]", "value": -1.55, "unit": "%"}]}
{"molecule": "CN1CCN(c2cccc3c2C(=O)c2ccccc2C3=O)CC1", "values": [{"measurement": "inhibition", "setting": "[13]", "value": 20.1, "unit": "%"}, {"measurement": "inhibition", "setting": "[14]", "value": 14.8, "unit": "%"}]}
{"molecule": "c1ccc(-c2[nH]c(-c3ccccc3)[n+](CC3CO3)c2-c2ccccc2)cc1", "note": "(configuration not stated)", "values": [{"measurement": "inhibition", "setting": "[1]", "value": 13.4, "unit": "%"}, {"measurement": "inhibition", "setting": "[2]", "value": -0.66, "unit": "%"}, {"measurement": "inhibition", "setting": "[3]", "value": 22.1, "unit": "%"}, {"measurement": "inhibition", "setting": "[4]", "value": 30.2, "unit": "%"}]}
{"molecule": "O=C(c1cn(Cc2ccccc2F)c2ncccc12)C(F)(F)F", "values": [{"measurement": "inhibition", "setting": "[13]", "value": -9.15, "unit": "%"}, {"measurement": "inhibition", "setting": "[14]", "value": -0.44, "unit": "%"}]}
{"molecule": "CCOC(=O)[C@]12Cc3ccccc3[C@H]1N(C1CCCCC1)C(=O)c1cc(OC)ccc12", "values": [{"measurement": "inhibition", "setting": "[9]", "value": "61.3% (active)"}, {"measurement": "inhibition", "setting": "[10]", "value": 0.28, "unit": "%"}]}
{"molecule": "CCCCCCN=C(CC)c1c(O)n(CCCC)c(=O)[nH]c1=O", "values": [{"measurement": "inhibition", "setting": "[11]", "value": "84.2% (active)"}, {"measurement": "inhibition", "setting": "[12]", "value": 56.9, "unit": "%"}]}
{"molecule": "CC(=NCc1ccc2c(c1)OCO2)c1c(O)[nH]c(=O)[nH]c1=O", "values": [{"measurement": "inhibition", "setting": "[11]", "value": 2.39, "unit": "%"}, {"measurement": "inhibition", "setting": "[12]", "value": 8.56, "unit": "%"}]}
{"molecule": "N#Cc1c(Br)n(C2OC(CO)C(O)C2O)c2ncnc(N)c12", "note": "(configuration not stated)", "values": [{"measurement": "inhibition", "setting": "[3]", "value": -16.7, "unit": "%"}, {"measurement": "inhibition", "setting": "[4]", "value": "54.4% (active)"}]}
{"molecule": "COc1ccccc1-n1c(/C=C/c2ccccn2)nc2ccccc2c1=O", "values": [{"measurement": "inhibition", "setting": "[5]", "value": 16.9, "unit": "%"}, {"measurement": "inhibition", "setting": "[6]", "value": "63.3% (active)"}, {"measurement": "inhibition", "setting": "[7]", "value": "53.7% (active)"}, {"measurement": "inhibition", "setting": "[8]", "value": 4.69, "unit": "%"}]}
{"molecule": "CCN(CC)C(=O)COc1cc(C)cc2oc(=O)c3c(c12)CCCC3", "values": [{"measurement": "inhibition", "setting": "[5]", "value": 7.68, "unit": "%"}, {"measurement": "inhibition", "setting": "[6]", "value": "63.6% (active)"}, {"measurement": "inhibition", "setting": "[7]", "value": "59% (active)"}, {"measurement": "inhibition", "setting": "[8]", "value": -18.9, "unit": "%"}]}
{"molecule": "N#Cc1ccc(NC(=S)N2Cc3ccccc3-n3nncc3C2)cc1", "values": [{"measurement": "inhibition", "setting": "[5]", "value": -5.3, "unit": "%"}, {"measurement": "inhibition", "setting": "[6]", "value": "56.4% (active)"}, {"measurement": "inhibition", "setting": "[7]", "value": "47.5% (active)"}, {"measurement": "inhibition", "setting": "[8]", "value": 10.9, "unit": "%"}]}
